Hit rate of the full screen: of about 1,300 compounds, about 380 (29%) were called active. About 37% were inconclusive and are not listed. Calls come from the whole dose curve; as a rule, active = well fitted inhibition curve with a large enough effect; inconclusive = small, poorly fitted or top-dose-only effect; inactive = flat fitted curve, though single readings scatter. This is one part of the list.
The compounds below were run against Thyrotropin receptor (Homo sapiens) (UniProt P16473) (assay: qHTS for antagonists of the Thyroid Stimulation Hormone Receptor: Hit Validation in Primary Screen). Settings: TSHR-expressing cells, cAMP antagonist mode; series mostly up to 58 µM; activity change, negative = inhibition: at the top concentration.
Chain of Thyrotropin receptor (Homo sapiens) (P16473 whole entry, looked up): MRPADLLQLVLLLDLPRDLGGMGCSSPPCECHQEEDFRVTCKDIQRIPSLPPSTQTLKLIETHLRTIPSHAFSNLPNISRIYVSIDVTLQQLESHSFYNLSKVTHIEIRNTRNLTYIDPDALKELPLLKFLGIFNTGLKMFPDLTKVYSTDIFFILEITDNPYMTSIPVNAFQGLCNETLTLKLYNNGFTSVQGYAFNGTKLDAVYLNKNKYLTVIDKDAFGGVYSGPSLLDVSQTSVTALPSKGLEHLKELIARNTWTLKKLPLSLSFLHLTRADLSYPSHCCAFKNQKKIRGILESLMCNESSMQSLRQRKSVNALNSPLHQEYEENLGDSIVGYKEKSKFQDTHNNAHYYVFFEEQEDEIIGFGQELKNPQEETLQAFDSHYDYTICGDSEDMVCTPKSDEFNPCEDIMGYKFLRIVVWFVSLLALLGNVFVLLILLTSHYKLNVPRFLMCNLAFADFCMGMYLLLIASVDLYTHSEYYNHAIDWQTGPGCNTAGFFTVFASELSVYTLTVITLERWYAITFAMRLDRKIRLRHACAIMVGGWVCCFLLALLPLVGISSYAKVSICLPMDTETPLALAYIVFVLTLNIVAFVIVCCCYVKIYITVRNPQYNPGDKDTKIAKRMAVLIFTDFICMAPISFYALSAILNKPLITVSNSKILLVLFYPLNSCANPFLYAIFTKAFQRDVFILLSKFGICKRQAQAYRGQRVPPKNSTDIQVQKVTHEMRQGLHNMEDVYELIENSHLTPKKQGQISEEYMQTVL
How it was run: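 TSHR-expressing cells were pretreated with compound, then stimulated with TSH at EC80 (4nM final) for 2 hours at 37 deg C. Cellular cAMP measured by competitive HTRF (anti-cAMP cryptate, cAMP-d2) after 30 min at room temperature.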
% is set by controls: 0 for no effect and ±100 for the full control effect; potency is the fitted concentration of half-maximal effect.
Note: nearly all actives have a fitted effect of over 80% in size.
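Throughout, for activity change, negative = inhibition: cAMP by competitive HTRF where cellular cAMP lowers the 665 nm FRET signal.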

Potency, active:
CC(CNC(=O)c1cc(COc2ccc3ncccc3c2)on1)c1ccccc1 (stereo not given) 23.9 µM
CN(c1ccccc1)S(=O)(=O)c1ccc(NC(=O)c2nc(S(C)(=O)=O)ncc2Cl)cc1 21.3 µM
O=C(NC(Nc1nc2ccc([N+](=O)[O-])cc2s1)(C(F)(F)F)C(F)(F)F)c1ccccc1 0.953 µM
Cc1sc2ncnc(N3CCN(CCOc4ccc(Cl)cc4)CC3)c2c1C 19 µM
O=[N+]([O-])c1c(NCCO)cc(Sc2nc3ccccc3s2)c2nonc12 23.9 µM
Cn1c(N=Nc2ccc(N3CCOCC3)cc2)[n+](C)c2ccccc21 12 µM
CC(C)(C)c1ccc(C(=O)CC(Sc2ccc(Cl)cc2)C(=O)O)cc1 (stereo not given) 37.9 µM
COc1ccc(-c2csc(NC(=O)c3ccccc3NS(=O)(=O)c3ccc(F)c(F)c3)n2)cc1 5.36 µM
O=C(O)c1ccc(Cl)cc1Nc1nc2cc(Cl)ccc2o1 26.9 µM
O=[N+]([O-])c1c(Nc2cccc(O)c2)cc(Cl)c2nonc12 10.7 µM
COc1ccccc1N1CCN(c2nc(C)nc3c2oc2ccccc23)CC1 26.9 µM
CC[n+]1ccc(/C=C/c2ccc(N(C)C)cc2)c2ccccc21 26.9 µM
O=S(=O)(Nc1ccc2cn[nH]c2c1)c1cc(Br)ccc1Br 21.3 µM
O=C(NC(Nc1nc2ccc([N+](=O)[O-])cc2s1)(C(F)(F)F)C(F)(F)F)c1cccnc1 7.57 µM
COC(=O)c1ccc(NC(=O)Nc2ccc(F)c(Cl)c2)cc1 19 µM
Cc1cc(C(=O)CCl)c(C)n1CCc1ccccc1 30.1 µM
COc1ccc(C(=O)Nc2ccc(Cl)c(S(=O)(=O)Nc3ccccc3OC)c2)cc1 12 µM
N#Cc1c(Cl)nsc1NC(=O)c1ccccc1 7.57 µM
N#CC1=C(N)NC(SCc2ccc(Br)cc2)=C(C#N)C12CCCCC2 23.9 µM
COc1cccc(CN(C)C(=O)c2ccc(OCC(=O)Nc3cccc(C(F)(F)F)c3)c(OC)c2)c1 23.9 µM
O=C(Nc1nc2ccc(F)cc2s1)C1CCN(S(=O)(=O)c2cc([N+](=O)[O-])ccc2Cl)CC1 19 µM
O=C(Nc1ccc(Br)cc1)c1cccc(S(=O)(=O)Nc2cnc3ccccc3c2)c1 21.3 µM
CC[C@@H](C(=O)[C@@H](C)[C@@H](O)[C@H](C)CCc1ccc(C)c(O)c1C(=O)O)[C@H]1O[C@](CC)([C@H]2CC[C@](O)(CC)[C@H](C)O2)C[C@@H]1C 4.78 µM
Cc1c(Cl)sn(-c2ccc(Cl)cc2)c1=O 26.9 µM
COc1ccc(-c2csc(NC(=O)c3ccccc3NS(=O)(=O)c3ccc(C)cc3)n2)cc1 3.38 µM
Cc1cc(NC(=O)c2cc(-c3ccco3)on2)nn1Cc1ccc(Cl)cc1 30.1 µM
CCCCN1C(=O)c2ccc(C(=O)Nc3ccc(C)c(S(=O)(=O)N(C)C)c3)cc2C1=O 23.9 µM
COc1cc(NC(=O)c2cc3ccccc3cc2O)c(OC)cc1Cl 10.7 µM
COc1ccc(-c2cc(-c3nc4ccccn4c3NCc3ccccc3)ccc2OC)cc1 2.69 µM
CCc1ccc(-c2cc(C)no2)cc1S(=O)(=O)N1CCN(c2ccccn2)CC1 30.1 µM
Cc1ncsc1CCOC(=O)C1C2CC3CC(C2)CC1C3 (stereo not given) 30.1 µM
COc1ccc(C(=O)NC2CCCc3c2cnn3-c2cccc(C)c2C)c(OC)n1 (stereo not given) 21.3 µM
O=C(Nc1cccc(Cl)c1)Nc1ccc(Br)cc1F 21.3 µM
O=C(Cn1ncc(Cl)c(Cl)c1=O)N1CCN(S(=O)(=O)c2ccc3ccccc3c2)CC1 9.53 µM
CSc1nc(-c2ccc(Cl)cc2Cl)[nH]c(=O)c1C#N 6.75 µM
COc1ccc(-c2sc3ccc(N4CCOCC4)cc3c2C#CCO)cc1 19 µM
Cc1ccc(-c2nc3ccc(C(=O)O)cc3nc2-c2ccc(C)cc2)cc1 23.9 µM
Clc1c(CSc2nc3ccccc3o2)nc2ccccn12 23.9 µM
Cc1cc(/C=C2\Sc3ccccc3N2C)cc(C)[n+]1CC1CCCO1 (stereo not given) 30.1 µM
COc1ccc(-c2cc(C3CCN(c4cc(Cl)nc(N)n4)CC3)[nH]n2)cc1 37.9 µM
CC1CCCCN1C(=O)CSCC(=O)Nc1nc(-c2cccs2)cs1 (stereo not given) 30.1 µM
Cc1noc(C)c1COc1ccccc1C(=O)N(C)Cc1ccc(C(C)(C)C)cc1 30.1 µM
Cc1ccc(-n2c(Cl)c(Cl)nc(Cl)c2=O)cc1 26.9 µM
Cc1ccc(S(=O)(=O)Nc2ccc(N=Nc3ccc(O)cc3)cc2)cc1 30.1 µM
C=CS(=O)(=O)c1sc(Cl)c(N2CCOCC2)c1[N+](=O)[O-] 26.9 µM
CCn1c(Cl)c(C=O)s/c1=N\S(=O)(=O)c1ccccc1 21.3 µM
Cc1ccccc1Oc1cc(-n2ncc(Cl)c(Cl)c2=O)ncn1 12 µM

Activity change, negative = inhibition, inactive:
CC(=O)Nc1nc(C)c(Oc2ccc(C)cc2)c(=O)[nH]1 -4.18%
O=C(O)c1ccc(S(=O)(=O)N(Cc2ccccc2)Cc2ccccc2)cc1 -7.63%
O=C(Nc1nnc(S(=O)(=O)N2CCCC2)s1)c1ccccc1F -9.65%
CCN(C(=O)CSc1nnc(-c2ccccc2)o1)c1c(N)n(Cc2ccccc2)c(=O)[nH]c1=O -5.21%
CC(=O)N1c2ccc(S(=O)(=O)N(C)CC(=O)N(C)Cc3ccccc3)cc2CC1C (stereo not given) -5.7%
COc1cccc(/C=N/NC(=O)C(=O)N2CCCC2)c1O -6.14%
COCCNc1oc(Cc2cccc3ccccc23)nc1C#N -5.82%
CSc1cccc(NC(=O)CN2C(=O)COc3ccc(S(=O)(=O)N4CCOCC4)cc32)c1 -4.44%
COc1ccc(S(=O)(=O)NCCc2cn3nc(C)c(C)nc3n2)cc1F -4.26%
Cc1cc(OCc2cc(C(=O)NCc3csc(C(C)C)n3)no2)cc(C)c1Cl -20.8%
Cc1ccc(NC(=O)Nc2ccc3c(c2)OCO3)c(OC(F)F)c1 -10.4%
C(=N\N1CCN(Cc2cccc3ccccc23)CC1)/c1cccnc1 -9.51%
O=C(c1ccc2c(=O)n(Cc3ccc4c(c3)OCO4)c(=S)[nH]c2c1)N1CCCCC1 -8.61%
CCOC(=O)c1c(NC(=O)CN2C(=O)NC(C)(c3ccc(OC(F)F)cc3)C2=O)sc(C)c1C (stereo not given) -10.1%
Cc1ccc(NC(=O)Cn2ncc3c([nH]c4ccccc43)c2=O)cc1Cl -8.04%
CCCn1c(COc2ccccc2OC)nc2ccccc21 -5.21%
Cc1ccc(S(=O)(=O)N2CCCC(C(=O)NC3CCCC3)C2)cc1Cl (stereo not given) -6.48%
O=C(N[C@H]1C/C=C\C(c2ccc(F)cc2)N(Cc2ccccc2)C(=O)C1)OCC1c2ccccc2-c2ccccc21 (stereo not given in full) -7.35%
COc1ccc(/C=N/n2c(C)nnc2C)c(OC)c1OC -9.42%
Cc1ccc(NC(=O)CCc2nnc3ccc(NCc4ccco4)nn23)nc1 -7.92%
COc1ccc(NC(=O)Cc2nc3ccccc3[nH]2)cc1 -2.71%
CN(C)c1ccc(NC(=O)Oc2ccccc2)cc1 -7.4%
CCCCNC(=O)CC1C(=O)N(Cc2ccccc2)C(C)c2nc3ccccc3n21 (stereo not given) 1.18%
O=c1c2nncn2c2cccnc2n1CCNc1ncc(C(F)(F)F)cc1Cl -4.18%
Cc1ccnc(OC(C(=O)O)C(OCCc2ccccc2)(c2ccccc2)c2ccccc2)n1 (stereo not given) -6.8%
Cc1ccc(NC(=O)c2cccc(OCc3c(C)noc3C)c2)cc1S(=O)(=O)Nc1ccccc1Cl -8.07%
O=C(CNC(=O)c1ccco1)OCC(=O)c1ccccc1 -4.52%
COc1ccc(Nc2ccc([N+](=O)[O-])c3nonc23)c(OC)c1 -3.05%
CCOc1ccc(-n2c(SCC(=O)NC(C)CC)nc3n[nH]c(C)c3c2=N)cc1 (stereo not given) -17.2%
N#Cc1c(F)cccc1N1CCN(Cc2ccc3c(c2)OCO3)CC1 -2.54%
CCOc1cc(NC(=O)C2CC2)c(OCC)cc1NC(=O)c1cccc(F)c1 -9.28%
CC(=O)c1cccc(NC(=O)c2sc3nc4n(c(=O)c3c2C)CCCC4)c1 -17.4%
COc1cccc(OC)c1C(=O)Nc1ccc2c(c1)N(S(=O)(=O)c1cccs1)CCC2 -6.48%
COc1cccc(CNC(=O)CN2C(=O)CSc3ccc(S(=O)(=O)N4CCOCC4)cc32)c1 -5.82%
CCOc1cc(S(=O)(=O)n2cnc(C)c2)ccc1Cl -13.9%
CCOC(=O)c1cccc(OCC(O)CNCCOc2ccccc2F)c1 (stereo not given) -1.9%
O=C(Nc1ccncc1)Nc1cc(Cl)ccc1Cl -11.4%
CC(=O)N1c2ccc(S(=O)(=O)N3CCC(C(=O)NC4CCCCC4C)CC3)cc2CC1C (stereo not given) -8.1%
CCN(CC)C(=O)Cn1c(=O)n(-c2ccccc2)c(=O)c2sccc21 -6.22%
Nc1nc(SCC(=O)Nc2ccc([N+](=O)[O-])cc2)[nH]c(=O)c1NC(=O)c1ccc(Br)cc1 -2.39%
CN(Cc1ccccc1)S(=O)(=O)c1ccc(OCC(=O)NCc2ccccn2)cc1 -6.28%
CCSc1ncc(Cl)c(C(=O)Nc2ccccc2OC)n1 -2.3%
Cc1nc(SCC(=O)N2CCN(c3ccccc3)CC2)n[nH]1 -6.86%
Cc1ccc(-c2nnc(SCC(=O)NC3CCCC3)n2C)cc1 -11.3%
O=C(NCCc1ccccc1)c1cc2ccccc2oc1=O -2.82%
COc1ccc(C2c3ccc(O)cc3Oc3ncn(Cc4ccco4)c(=N)c32)cc1 (stereo not given) -6.31%
CC1CCN(CCCNC(=O)CN2C(=O)CSc3ccc(S(=O)(=O)N4CCOCC4)cc32)CC1 0.173%
COCC(C)NC(=O)C1c2ccccc2Oc2ccccc21 (stereo not given) -5.99%
Cc1cccc(OC2CCN(Cc3nc(CC4CC4)no3)CC2)c1 -10.7%
O=C(CSc1n[nH]c(=O)n1C1CC1)c1ccc2c(c1)OCCO2 -2.97%
CCn1c(=S)sc2c(=O)n(CC(=O)Nc3ccccc3OC)c(C)nc21 -9.71%
O=C(/C=C/c1ccc(OCCCF)cc1)Nc1ccnc(-c2ccncc2)n1 -6.83%
Cc1cc(C)n2nc(SCC(=O)Nc3ccccc3C)nc2n1 0.49%
